Measurements: PubChem BioAssay
Active and inactive are the calls of the source.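 Rule for the calls, unless noted: active = fluorescence slope after compound addition differing from the mean of all screened samples at 99.7% confidence, in either direction; inactive = the rest.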

Key:
[1] = inhibitors of TNFa-induced NFkB p65 translocation, primary screen, imaging, HUVEC, MLSMR starter and 10KST1 sets (AID 438;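 active = inhibition above 20% together with a positive visual image hit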;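 note: compound added about 3h40 before a 20 min TNFalpha stimulation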;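 for inhibition: signal is the nuclear over cytoplasmic p65 intensity ratio per well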); settings: HUVEC TNFa-induced p65 nuclear translocation; cell count: measured here: nuclei count (cytotoxicity indicator), at 2.08 µM; inhibition: at 2 µM, stronger effect = higher value, 0% TNFa-plus-vehicle, 100% no-TNFa wells
[2] = inhibitors of mutant huntingtin aggregation, primary screen, imaging, exon1htt(103Q)mCFP cells, high-content imaging (AID 483;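 active = visual image review flags a hit and inhibition of aggregation exceeds 20%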;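 note: compound exposure lasted 3 days before fixation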;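 for nuclei count: percent of the per-plate median nuclei count of sample wells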); settings: exon1htt(103Q)mCFP cell line, aggregate imaging, at 2 µM; inhibition of aggregation: stronger effect = higher value; nuclei count: measured here: cell count, toxicity
[3] = inhibitors of E-selectin induction by TNFa, primary screen, imaging, HUVEC, immunofluorescence, MLSMR starter and 10KST1 sets (AID 487;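 active = visually confirmed hit in the image check and inhibition above 20%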;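 for inhibition: signal is fraction of cell area covered by stained E-selectin grains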;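 for nuclei count: 100% = median nuclei count of all wells on the same plate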); settings: HUVEC TNFalpha-induced E-selectin immunofluorescence imaging, at 2 µM; inhibition: stronger effect = higher value; nuclei count: measured here: cell number, toxicity
[4] = target: Voltage-gated potassium channel subunit beta-2 (Rattus norvegicus) (UniProt P62483); experiment: KvBeta enzyme negative modulators, primary screen, biochemical, NADPH fluorescence (AID 622;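 active = fluorescence slope higher than the sample average by over 3 SD, cut at about -0.22 in these data, passing the limit was not always enough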;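 note: slope of raw intensity against log time taken from 70 to 1610 s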); settings: recombinant KvBeta, 4-cyanobenzaldehyde reduction, at 10 µM, stronger effect = higher value
[5] = target: Voltage-gated potassium channel subunit beta-2 (Rattus norvegicus) (UniProt P62483); experiment: KvBeta positive modulators, primary screen, biochemical, NADPH fluorescence (AID 623;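 active = NADPH fluorescence slope more negative than the mean of all samples by about 3 SD, 99.7% confidence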;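 note: fluorescence intensity change per second fitted from 20 to 320 s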); settings: Recombinant KvBeta, NADPH fluorescence decrease slope, 10 min; at 10 µM; stronger effect = lower value
[6] = target: Alpha-2C adrenergic receptor (Homo sapiens) (UniProt P18825); experiment: modulators of alpha2C/GIRK thallium flux, primary screen, cell-based, HEK293 alpha2C/GIRK1/2 (AID 624); settings: thallium flux BTC fluorescence, at 10 µM, actives lie on both sides;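 note: slope of fluorescence ratio to pre-addition baseline per second over 15 to 24 s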
[7] = inhibitors of Sendai virus-induced IRF3 signaling, primary screen, TLR/RLR signaling modifier project, cell-based, Sendai virus stimulus, luciferase, 10K MLSCN set (AID 602276;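 active = inhibition at or above 50% at 10 µM; inactive = inhibition below 50%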;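 note: firefly luciferase from ISG56 promoter only with Renilla not read in this screen; 0% = Sendai virus plus DMSO and 100% = medium plus DMSO without virus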); settings: HEK293 RL24 IRF3 luciferase reporter, at 10 µM, stronger effect = higher value
[8] = inhibitors of poly I:C-induced TLR3 signaling, primary screen, cell-based, poly I:C stimulus, luciferase, 10K MLSCN set (AID 602277;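 active = inhibition of the reporter signal at or above 50%; inactive = inhibition below 50%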); settings: HEK293-TLR3 RL24 IRF3 luciferase reporter, at 10 µM, stronger effect = higher value

Sequence of Voltage-gated potassium channel subunit beta-2 (Rattus norvegicus) (P62483 whole entry, looked up): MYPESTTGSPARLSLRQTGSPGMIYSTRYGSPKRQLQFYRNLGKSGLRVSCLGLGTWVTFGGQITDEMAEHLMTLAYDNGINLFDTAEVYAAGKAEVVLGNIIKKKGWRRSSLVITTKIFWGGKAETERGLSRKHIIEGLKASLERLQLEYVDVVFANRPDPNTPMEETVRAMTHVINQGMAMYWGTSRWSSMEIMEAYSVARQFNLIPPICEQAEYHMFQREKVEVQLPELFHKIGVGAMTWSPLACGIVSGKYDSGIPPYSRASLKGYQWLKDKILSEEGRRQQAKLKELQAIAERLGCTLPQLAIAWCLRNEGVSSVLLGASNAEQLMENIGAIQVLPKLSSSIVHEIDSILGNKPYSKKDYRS
Sequence of Alpha-2C adrenergic receptor (Homo sapiens) (P18825 whole entry, looked up): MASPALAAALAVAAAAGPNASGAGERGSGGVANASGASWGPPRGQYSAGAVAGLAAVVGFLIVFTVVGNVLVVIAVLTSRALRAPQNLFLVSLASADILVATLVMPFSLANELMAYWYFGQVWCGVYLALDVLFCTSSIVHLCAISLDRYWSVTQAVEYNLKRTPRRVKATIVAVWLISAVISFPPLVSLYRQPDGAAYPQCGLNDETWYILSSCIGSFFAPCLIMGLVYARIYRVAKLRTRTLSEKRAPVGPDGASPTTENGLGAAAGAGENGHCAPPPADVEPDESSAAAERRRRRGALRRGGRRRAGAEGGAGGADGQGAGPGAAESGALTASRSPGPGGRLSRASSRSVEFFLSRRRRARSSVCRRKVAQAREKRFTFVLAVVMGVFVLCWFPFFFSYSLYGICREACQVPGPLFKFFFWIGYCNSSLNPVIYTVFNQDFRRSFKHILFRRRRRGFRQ

For C=CCc1ccccc1OCC(O)CN1CCN(Cc2ccc3c(c2)OCO3)CC1 (stereo not drawn), the cell count [1] was 321, the inhibition [1] was 4.5% (inactive) and the inhibition of aggregation [2] was -3.4% (inactive). For the same compound, the nuclei count [2] was 91.2%, the inhibition [3] was -2% (inactive) and the nuclei count [3] was 91.6%. The fluorescence slope [4] was -0.457 (inactive), the NADPH fluorescence slope [5] was 1.5e-05 (inactive) and the slope [6] was 0.0057 (inactive). For the same compound, the inhibition [7] was 10.6% (inactive) and the inhibition [8] was 1.32% (inactive).
With N#Cc1c(N2CCCC2)nc(N)c2c(N)nc(N3CCCC3)cc12 the cell count [1] was 581, the inhibition [1] was -9.2% (inactive) and the inhibition of aggregation [2] was -6.2% (inactive). For the same compound, the nuclei count [2] was 84.2%, the inhibition [3] was -144% (inactive) and the nuclei count [3] was 160%. The fluorescence slope [4] was -0.0789 (active), the NADPH fluorescence slope [5] was 1.7e-06 (inactive) and the slope [6] was 0.0051 (inactive). The inhibition [7] was -6.36% (inactive) and the inhibition [8] was 2.26% (inactive).
For Cc1ccc(S(=O)(=O)N2CCC(C(=O)N3CCN(Cc4ccccc4)CC3)CC2)cc1, the cell count [1] was 659, the inhibition [1] was -14% (inactive) and the inhibition of aggregation [2] was 19% (inactive). The nuclei count [2] was 110%, the inhibition [3] was -40.7% (inactive) and the nuclei count [3] was 106%. For the same compound, the fluorescence slope [4] was -0.518 (inactive), the NADPH fluorescence slope [5] was -1.5e-05 (inactive) and the slope [6] was 0.0064 (inactive). For the same compound, the inhibition [7] was 8.56% (inactive) and the inhibition [8] was 16.4% (inactive).
For CC1=C(C(=O)OC(C)C)C(C2CC=CCC2)NC(=O)N1 (stereo not drawn), the cell count [1] was 306, the inhibition [1] was 2% (inactive) and the inhibition of aggregation [2] was 17.1% (inactive). For the same compound, the nuclei count [2] was 93%, the inhibition [3] was 35.9% (inactive) and the nuclei count [3] was 98.9%. For the same compound, the fluorescence slope [4] was -0.322 (inactive), the NADPH fluorescence slope [5] was 1.4e-05 (inactive) and the slope [6] was 0.0059 (inactive). For the same compound, the inhibition [7] was 0.205% (inactive) and the inhibition [8] was 9.1% (inactive).
In the case of CCOc1ccc(-c2nc(S(=O)(=O)c3ccccc3)c(NCc3cccnc3)o2)cc1, the cell count [1] is reported as 621, the inhibition [1] is reported as 0.6% (inactive) and the inhibition of aggregation [2] is reported as -7.9% (inactive). The nuclei count [2] was 105%, the inhibition [3] was -59% (inactive) and the nuclei count [3] was 109%. For the same compound, the fluorescence slope [4] was -0.534 (inactive), the NADPH fluorescence slope [5] was 3.2e-06 (inactive) and the slope [6] was 0.00448 (inactive). For the same compound, the inhibition [7] was 0.887% (inactive) and the inhibition [8] was -7.62% (inactive).
In the case of Cc1nc(SCc2ccc(Br)cc2)[nH]c(=O)c1C, the cell count [1] is reported as 755, the inhibition [1] is reported as 0.8% (inactive) and the inhibition of aggregation [2] is reported as -11.8% (inactive). For the same compound, the nuclei count [2] was 76.4%, the inhibition [3] was -44.8% (inactive) and the nuclei count [3] was 117%. The fluorescence slope [4] was -0.452 (inactive), the NADPH fluorescence slope [5] was -2.5e-05 (inactive) and the slope [6] was 0.00691 (inactive). For the same compound, the inhibition [7] was 3.06% (inactive) and the inhibition [8] was 29.5% (inactive).
For O=C1CC(c2ccsc2)c2cc3c(cc2N1)OCCO3 (stereo not drawn), the cell count [1] was 623, the inhibition [1] was 0% (inactive) and the inhibition of aggregation [2] was -4.2% (inactive). For the same compound, the nuclei count [2] was 87.6%, the inhibition [3] was -78.5% (inactive) and the nuclei count [3] was 129%. The fluorescence slope [4] was -0.556 (inactive), the NADPH fluorescence slope [5] was -2.5e-05 (inactive) and the slope [6] was 0.0063 (inactive). The inhibition [7] was 1.12% (inactive) and the inhibition [8] was 21.1% (inactive).
With CCOC(=O)c1sc(NC(=O)CSc2nnnn2-c2ccccc2)c(C(=O)OCC)c1C the cell count [1] was 425, the inhibition [1] was -1.3% (inactive) and the inhibition of aggregation [2] was 12.5% (inactive). The nuclei count [2] was 96.5%, the inhibition [3] was -467% (inactive) and the nuclei count [3] was 156%. The fluorescence slope [4] was -0.567 (inactive), the NADPH fluorescence slope [5] was 1.2e-05 (inactive) and the slope [6] was 0.00928 (inactive). For the same compound, the inhibition [7] was -15.7% (inactive) and the inhibition [8] was -15.7% (inactive).
